Screening data from PubChem BioAssay.
FBA Mtb inh = inhibits M. tuberculosis FBA enzyme. P9WQA3. purified M. tuberculosis FBA, fluorescence read-out. inhibition, % at 1 µM. 360,000 tested, 2.3% active. AID 588726; in the data active = inhibition above about 27%;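 note: 0% = vehicle and 100% = reference inhibitor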
Target sequence (P9WQA3 whole entry, looked up): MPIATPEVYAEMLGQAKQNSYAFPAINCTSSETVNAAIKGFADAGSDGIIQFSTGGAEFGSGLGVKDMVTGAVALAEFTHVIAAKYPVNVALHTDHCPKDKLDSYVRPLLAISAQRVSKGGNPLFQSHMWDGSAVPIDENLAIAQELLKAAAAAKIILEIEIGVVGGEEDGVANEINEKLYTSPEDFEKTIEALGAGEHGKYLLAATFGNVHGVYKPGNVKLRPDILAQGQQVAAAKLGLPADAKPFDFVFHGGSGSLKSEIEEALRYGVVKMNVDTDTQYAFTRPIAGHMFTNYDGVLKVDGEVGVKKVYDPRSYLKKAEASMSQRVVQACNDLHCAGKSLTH
PfHsp40 yeast = restores yeast growth despite PfHsp40 toxicity | 340,000 tested, 0.68% active | S. cerevisiae expressing PfHsp40, growth rescue, ATP luminescence | growth rescue, % at 12.5 µM; in the data active = growth rescue above about 28%, passing the limit was not always enough;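 note: yeast W303a lacking pdr1 and pdr3 grown in galactose medium; growth measured after three days at 30 °C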
GDH-TPI inh = counter-screen for M. tuberculosis FBA inhibitors: GDH-TPI coupled enzymes; GDH-TPI coupled enzyme counterscreen, NADH absorbance; inhibition, % at 4.8 µM; 360,000 tested, 1.2% active; AID 588335; in the data active = inhibition above about 30%;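 note: 0% = DMSO wells and 100% = wells lacking the enzyme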
PrP 5UTR inh = suppresses PrP 5' UTR mRNA reporter expression. cell-based PrP 5' UTR mRNA reporter, plate reader. inhibition, % (concentration not given with the values). 340,000 tested, 0.35% active. AID 488862; in the data active = inhibition above about 52%; note: 0 = median of the neutral control wells
BJeLR viability = kills HRASV12-expressing BJeLR cells; BJeLR (HRASV12) viability, CellTiter-Glo ATP luminescence, 48 h; inhibition, % (test concentration not listed); 300,000 tested, 0.17% active; in the data active = inhibition above about 50%
PrPC surface inh = inhibitors of human cell surface prion protein PrPC; inhibition, % at 13.8 µM; TR-FRET read-out; 370,000 tested, 0.43% active; in the data active = inhibition above about 24%; note: 0% = median of the test wells and 100% = reference compound wells
An asterisk follows results filed as active. Only some compounds are listed: those with a hit (about 4.5% of all), similar ones and a draw of the others.

COc1ccc(-n2nc3cc(C)c(N)cc3n2)cc1Cl was read as FBA Mtb inh 22.6, PfHsp40 yeast -0.7, GDH-TPI inh 35.7*, PrP 5UTR inh -51.2, BJeLR viability -1.3 and PrPC surface inh 4.8.
COc1ccc(/C=N/NC(=S)Nc2cccc(C(=O)O)c2)cc1OC was read as FBA Mtb inh 6.7, PfHsp40 yeast 0.1, GDH-TPI inh 49.6*, PrP 5UTR inh 3.1, BJeLR viability -19.3 and PrPC surface inh -11.3.
`O=C1OC(Cc2ccccn2)C(=O)C1=C1SCCS1` (centres undefined) gave FBA Mtb inh -2.7, PfHsp40 yeast -1.7, GDH-TPI inh 41.5*, PrP 5UTR inh -15.4, BJeLR viability 24.8 and PrPC surface inh -3.7.
For CCC(=O)Nc1ccc(NC(=O)c2ccco2)cc1 the results were FBA Mtb inh 1.2, PfHsp40 yeast -0.1, GDH-TPI inh 16.7, PrP 5UTR inh -60.3, BJeLR viability -2.5 and PrPC surface inh -4.2.
Screening COC(=O)c1c(NC(=O)C(C)(C)C)csc1C returned FBA Mtb inh 0.2, PfHsp40 yeast 37.6*, GDH-TPI inh -7.8, PrP 5UTR inh -10.4, BJeLR viability 3.0 and PrPC surface inh -2.5.
Screening Cc1c(Cl)cccc1NC(=S)N(Cc1cccnc1)Cc1ccccc1Cl returned FBA Mtb inh 0.6, PfHsp40 yeast 35.2*, GDH-TPI inh -1.2, PrP 5UTR inh -17.9, BJeLR viability 2.9 and PrPC surface inh 3.3.
Screening COc1ccccc1/C=N/NC(=O)c1cc2c(ccc3ccccc32)o1 returned FBA Mtb inh 11.8, PfHsp40 yeast -0.4, GDH-TPI inh 22.1, PrP 5UTR inh -14.1, BJeLR viability 3.6 and PrPC surface inh 1.9.
For COc1ccccc1-c1ccc(SCc2ccc(C)cc2)nn1 the results were FBA Mtb inh -0.2, PfHsp40 yeast 26.3*, GDH-TPI inh 2.5, PrP 5UTR inh -30.2, BJeLR viability -5.5 and PrPC surface inh 5.1.
Screening OCCNc1cnc2ccccc2n1 returned FBA Mtb inh 26.7, PfHsp40 yeast -1.2, GDH-TPI inh 11.0, PrP 5UTR inh -23.3, BJeLR viability -4.0 and PrPC surface inh -0.7.
For CCc1ccc(CN2CCC(n3nccc3NC(=O)Cc3ccccc3)CC2)o1 the results were FBA Mtb inh 2.1, PfHsp40 yeast -0.3, GDH-TPI inh -9.1, PrP 5UTR inh -9.6, BJeLR viability 11.1 and PrPC surface inh 7.1.
For Cc1ccc(S(=O)(=O)Nc2ccccc2C(=O)Nc2nc(-c3ccc(F)cc3)cs2)cc1 the results were FBA Mtb inh 35.4*, PfHsp40 yeast inconclusive, GDH-TPI inh 11.6, PrP 5UTR inh -24.4, BJeLR viability 27.9 and PrPC surface inh 23.8.
For CSc1nc(-c2ccccc2)c(C#N)c(=O)[nH]1 the results were FBA Mtb inh 1.1, PfHsp40 yeast 0.4, GDH-TPI inh 3.8, PrP 5UTR inh -10.3, BJeLR viability 13.0 and PrPC surface inh 1.0.
`O=c1c2ccccc2nc(/C=C/c2cccnc2)n1Cc1ccccc1` gave FBA Mtb inh -1.2, PfHsp40 yeast 0.3, GDH-TPI inh 14.8, PrP 5UTR inh -11.6, BJeLR viability 1.6 and PrPC surface inh 1.3.
Screening Cn1nc(C(C)(C)C)cc1NC(=O)C1(C)CCN1C(=O)C1(c2ccccc2)CC1 (centres undefined) returned FBA Mtb inh -0.6, GDH-TPI inh -4.4 and PrPC surface inh 12.3.
O=C(NCCCN1CCOCC1)c1ccc2c(c1)N(Cc1ccccc1)CCS2 was read as FBA Mtb inh 119.4*, PfHsp40 yeast -1.3, GDH-TPI inh 0.5, PrP 5UTR inh -25.2, BJeLR viability -16.1 and PrPC surface inh -9.1.
Screening C/C=C(\C)C(=O)Nc1cccc(C2=NOC3(C2)C[C@@H](C(N)=O)N(C(=O)c2ccccc2C(=O)c2ccccc2)C3)c1 (some centres undefined) returned FBA Mtb inh -0.4, PfHsp40 yeast 51.2*, GDH-TPI inh 9.7, PrP 5UTR inh -19.5, BJeLR viability -13.6 and PrPC surface inh 0.2.
Screening COc1cccc(-c2c(C(=O)N/N=C(\C)COc3ccccc3)nnn2-c2nonc2N)c1 returned FBA Mtb inh -1.0, PfHsp40 yeast 0.2, GDH-TPI inh 11.2, PrP 5UTR inh -19.1, BJeLR viability -1.1 and PrPC surface inh 0.6.
For O=c1c2ccccc2nc(/C=C/c2cccnc2)n1CCc1ccccc1 the results were FBA Mtb inh 0.4, PfHsp40 yeast -0.6, GDH-TPI inh 36.5*, PrP 5UTR inh -18.6, BJeLR viability -5.3 and PrPC surface inh -13.0.
`CCCCN(C)Cc1c(O)ccc2c(=O)c(-c3ccccc3OC)coc12` gave FBA Mtb inh 162.9*, PfHsp40 yeast 0.0, GDH-TPI inh 41.4*, PrP 5UTR inh 4.3, BJeLR viability -8.1 and PrPC surface inh 5.3.
Screening COc1ccc2c(c1)[nH]c1c(=O)n(CCCN3CCOCC3)cnc12 returned FBA Mtb inh 3.5, PfHsp40 yeast 0.5, GDH-TPI inh -1.2, PrP 5UTR inh -12.4, BJeLR viability 1.9 and PrPC surface inh 9.4.
For Brc1ccc(Cn2nnc(-c3ccc(N4CCOCC4)cc3)n2)cc1 the results were PrPC surface inh -3.5.
`COc1cc(/C=N/NC(=O)c2cc(-c3cccc(OC(C)C)c3)nc3ccccc23)ccc1O` gave FBA Mtb inh 2.6, PfHsp40 yeast -0.4, GDH-TPI inh 61.4*, PrP 5UTR inh -8.0, BJeLR viability 3.6 and PrPC surface inh -7.3.
Screening COc1ccc(C(C(=O)N(C)C2CCCC2)N(Cc2ccc(F)cc2)C(=O)c2cc(C)on2)cc1OC (centres undefined) returned PrPC surface inh 3.0.
Screening S=C(Nc1ccccc1)Nc1cccc(Br)c1 returned FBA Mtb inh -2.8, PfHsp40 yeast -0.3, GDH-TPI inh -7.8, PrP 5UTR inh -24.9, BJeLR viability -4.0 and PrPC surface inh 3.0.
For O=C(O)CSc1cnc2ccccc2n1 the results were FBA Mtb inh -0.3, PfHsp40 yeast 0.2, GDH-TPI inh 6.3, PrP 5UTR inh -4.4, BJeLR viability -15.6 and PrPC surface inh -6.8.
Screening COCCNc1oc(-c2ccc(C)cc2)nc1C#N returned FBA Mtb inh 199.6*, PfHsp40 yeast 0.3, GDH-TPI inh 22.9, PrP 5UTR inh -77.6, BJeLR viability 5.6 and PrPC surface inh -7.5.
Screening CCOc1ccc(-c2n[nH]c(=S)o2)cc1 returned FBA Mtb inh 22.4, PfHsp40 yeast 6.6, GDH-TPI inh -0.9, PrP 5UTR inh -24.8, BJeLR viability -2.1 and PrPC surface inh 1.9.
O=C(CS(=O)c1ccccc1[N+](=O)[O-])Oc1ccc(Br)cc1 (centres undefined) was read as FBA Mtb inh 1.8, PfHsp40 yeast 67.6*, GDH-TPI inh -1.3, PrP 5UTR inh -12.5, BJeLR viability 2.5 and PrPC surface inh -10.6.
For COc1ccc2nc(NC(=S)N(C)C)sc2c1 the results were FBA Mtb inh -0.8, PfHsp40 yeast 99.1*, GDH-TPI inh 44.2*, PrP 5UTR inh -135.8, BJeLR viability 30.2 and PrPC surface inh 4.2.
Screening C/C(=N\NC(=O)c1cc(-c2ccncc2)nc2ccccc12)c1ccc(OC(F)F)cc1 returned FBA Mtb inh -7.4, PfHsp40 yeast -0.6, GDH-TPI inh -7.1, PrP 5UTR inh -26.4, BJeLR viability -8.4 and PrPC surface inh -0.2.
Cc1cc(C)n2cc(CSCC(=O)O)nc2n1 was read as FBA Mtb inh 122.7*, PfHsp40 yeast -0.4, GDH-TPI inh 12.4, PrP 5UTR inh -19.4, BJeLR viability 0.9 and PrPC surface inh 4.6.
For COC(=O)Oc1ccc(/C=C/C(=O)OC(C)C)cc1OC(=O)OC the results were FBA Mtb inh 1.1, PfHsp40 yeast 4.0, GDH-TPI inh 10.2, PrP 5UTR inh -46.4, BJeLR viability -8.3 and PrPC surface inh -7.1.
CCOC(=O)c1c(NC(C)=O)sc2c1C1CCN2CC1 was read as FBA Mtb inh 3.1, PfHsp40 yeast -1.4, GDH-TPI inh 14.4, PrP 5UTR inh -8.9, BJeLR viability 4.5 and PrPC surface inh -8.4.
Screening CC(C)N(C(=O)CSc1n[nH]c(=O)n1CCc1ccccc1)C(C)C returned FBA Mtb inh -0.8, PfHsp40 yeast -0.8, GDH-TPI inh -5.9, PrP 5UTR inh -24.2, BJeLR viability -1.1 and PrPC surface inh -3.4.
